# The whole screen tested about 5,500 compounds, of which about 2,000 (36%) were called active. Not shown: some 18% with an inconclusive outcome. The list shows a part of the results. A number with no mark means an inactive call. Cut-off read from the data, not from the text of the source: active = normalized growth mostly below about 0.91 (no sharp cut-off); inconclusive = no clear call, values can overlap the other calls; inactive = mostly above about 0.92.
# Assay: chemical genetic growth profiling, strain panel (AID 1159580);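 note: tested at 20 µM; growth read once vehicle control cultures reached saturation at 30 °C; 1 = growth at the plate median or of vehicle wells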
# Settings: S. cerevisiae deletion strains, growth OD
# [1] = locus YHR030C, strain SLT2, stronger effect = lower value
# [2] = locus YJL187C, strain SWE1, stronger effect = lower value
smiles,measurement,setting,value
CN(C)c1ccc(-c2n[nH]c(=O)c3ccccc23)cc1[N+](=O)[O-],normalized growth,"locus YAL013W, strain DEP1, stronger effect = lower value",0.966
same,normalized growth,"locus YBR229C, strain ROT2, stronger effect = lower value",0.986
same,normalized growth,"locus YCL061C, strain MRC1, stronger effect = lower value",0.98
same,normalized growth,"locus YDL101C, strain DUN1, stronger effect = lower value",1
same,normalized growth,"locus YDR150W, strain NUM1, stronger effect = lower value",0.981
same,normalized growth,"locus YEL061C, strain CIN8, stronger effect = lower value",0.907 (active)
same,normalized growth,"locus YGR078C, strain PAC10, stronger effect = lower value",1
same,normalized growth,[1],0.875
same,normalized growth,"locus YHR087W, strain rtc3, stronger effect = lower value",0.982
same,normalized growth,[2],0.978
same,normalized growth,"locus YJR043C, strain POL32, stronger effect = lower value",0.963
same,normalized growth,"locus YJR075W, strain HOC1, stronger effect = lower value",0.99
same,normalized growth,"locus YKL190W, strain CNB1, stronger effect = lower value",1.01
same,normalized growth,"locus YLR039C, strain RIC1, stronger effect = lower value",1.09
same,normalized growth,"locus YLR058C, strain SHM2 (second series), stronger effect = lower value",0.994
same,normalized growth,"locus YLR085C, strain ARP6, stronger effect = lower value",0.882
same,normalized growth,"locus YLR262C, strain YPT6, stronger effect = lower value",1.08
same,normalized growth,"locus YML094W, strain GIM5, stronger effect = lower value",0.891
same,normalized growth,"locus YMR219W, strain ESC1, stronger effect = lower value",0.999
same,normalized growth,"locus YMR263W, strain SAP30, stronger effect = lower value",0.961
same,normalized growth,"locus YNL153C, strain GIM3, stronger effect = lower value",0.979
same,normalized growth,"locus YNL298W, strain CLA4 (second series), stronger effect = lower value",0.891
same,normalized growth,"locus YNL322C, strain KRE1, stronger effect = lower value",1.03
same,normalized growth,"locus YNR030W, strain Alg12, stronger effect = lower value",0.955
same,normalized growth,"locus YPL055C, strain LGE1, stronger effect = lower value",0.886
same,normalized growth,"locus YPL241C, strain CIN2, stronger effect = lower value",0.96
same,normalized growth,"locus YPR135W, strain CTF4, stronger effect = lower value",0.97
NC(=O)CS(=O)C(c1ccccc1)c1ccccc1 (stereo unspecified),normalized growth,"locus YAL021C, strain ccr4, stronger effect = lower value",1.01
same,normalized growth,"locus YAL026C, strain drs2, stronger effect = lower value",1.04
same,normalized growth,"locus YAL030W, strain snc1, stronger effect = lower value",1.02
same,normalized growth,"locus YBL061C, strain skt5, stronger effect = lower value",1.02
same,normalized growth,"locus YBR009C, strain hhf1, stronger effect = lower value",0.976
same,normalized growth,"locus YBR023C, strain chs3, stronger effect = lower value",1.03
same,normalized growth,"locus YBR171W, strain sec66, stronger effect = lower value",1.02
same,normalized growth,"locus YBR231C, strain swc5, stronger effect = lower value",1
same,normalized growth,"locus YBR279W, strain paf1, stronger effect = lower value",1.02
same,normalized growth,"locus YCL011C, strain gbp2, stronger effect = lower value",1.02
same,normalized growth,"locus YCL016C, strain dcc1, stronger effect = lower value",1.04
same,normalized growth,"locus YCL069W, strain vba3, stronger effect = lower value",0.998
same,normalized growth,"locus YCR088W, strain abp1, stronger effect = lower value",1.01
same,normalized growth,"locus YDL005C, strain med2, stronger effect = lower value",1.03
same,normalized growth,"locus YDL040C, strain nat1, stronger effect = lower value",0.998
same,normalized growth,"locus YDR001C, strain nth1, stronger effect = lower value",1
same,normalized growth,"locus YDR069C, strain doa4, stronger effect = lower value",1.02
same,normalized growth,"locus YDR137W, strain rgp1, stronger effect = lower value",1.05
same,normalized growth,"locus YDR159W, strain sac3, stronger effect = lower value",0.939
same,normalized growth,"locus YDR195W, strain ref2",0.981
same,normalized growth,"locus YDR297W, strain sur2, stronger effect = lower value",0.994
same,normalized growth,"locus YDR334W, strain swr1, stronger effect = lower value",1
same,normalized growth,"locus YDR335W, strain msn5, stronger effect = lower value",1.02
same,normalized growth,"locus YDR392W, strain spt3, stronger effect = lower value",0.968
same,normalized growth,"locus YEL003W, strain gim4, stronger effect = lower value",0.99
same,normalized growth,"locus YEL037C, strain rad23, stronger effect = lower value",1.01
same,normalized growth,"locus YEL061C, strain CIN8 (second series), stronger effect = lower value",1.01
same,normalized growth,"locus YER015W, strain faa2, stronger effect = lower value",1.01
same,normalized growth,"locus YER016W, strain bim1, stronger effect = lower value",1.02
same,normalized growth,"locus YER111C, strain swi4, stronger effect = lower value",1.01
same,normalized growth,"locus YER155C, strain BEM2 (second series), stronger effect = lower value",1.02
same,normalized growth,"locus YFR010W, strain ubp6, stronger effect = lower value",0.987
same,normalized growth,"locus YGL167C, strain pmr1, stronger effect = lower value",1
same,normalized growth,"locus YGL173C, strain kem1, stronger effect = lower value",1
same,normalized growth,"locus YGL227W, strain vid30, stronger effect = lower value",1.01
same,normalized growth,"locus YGL240W, strain doc1, stronger effect = lower value",1.01
same,normalized growth,"locus YGL253W, strain hxk2, stronger effect = lower value",1.03
same,normalized growth,"locus YHR013C, strain ard1, stronger effect = lower value",1.05
same,normalized growth,"locus YHR027C, strain rpn1, stronger effect = lower value",1.01
same,normalized growth,[1],1.04
same,normalized growth,"locus YHR079C, strain IRE1, stronger effect = lower value",1.04
same,normalized growth,"locus YHR142W, strain chs7, stronger effect = lower value",1.01
same,normalized growth,"locus YJL092W, strain hpr5, stronger effect = lower value",1
same,normalized growth,"locus YJL095W, strain BCK1 (second series), stronger effect = lower value",1.02
same,normalized growth,"locus YJL095W, strain BCK1, stronger effect = lower value",0.996
same,normalized growth,"locus YJL115W, strain asf1, stronger effect = lower value",1.01
same,normalized growth,"locus YJL129C, strain trk1, stronger effect = lower value",1.04
same,normalized growth,"locus YJL154C, strain vps35, stronger effect = lower value",1.01
same,normalized growth,"locus YJL164C, strain tpk1, stronger effect = lower value",0.988
same,normalized growth,"locus YJL166W, strain qcr8, stronger effect = lower value",0.982
same,normalized growth,[2],1.01
same,normalized growth,"locus YJR066W, strain TOR1, stronger effect = lower value",0.977
same,normalized growth,"locus YKL160W, strain elf1, stronger effect = lower value",1.05
same,normalized growth,"locus YKR026C, strain gcn3, stronger effect = lower value",1.01
same,normalized growth,"locus YKR091W, strain srl3, stronger effect = lower value",1.01
same,normalized growth,"locus YLL001W, strain dnm1, stronger effect = lower value",0.972
same,normalized growth,"locus YLL026W, stronger effect = lower value",1
same,normalized growth,"locus YLL041C, strain sdh2, stronger effect = lower value",1
same,normalized growth,"locus YLR027C, strain aat2, stronger effect = lower value",0.985
same,normalized growth,"locus YLR113W, strain HOG1, stronger effect = lower value",0.961
same,normalized growth,"locus YLR221C, strain rsa3, stronger effect = lower value",0.977
same,normalized growth,"locus YLR258W, strain gsy2, stronger effect = lower value",1.03
same,normalized growth,"locus YLR262C, strain YPT6 (second series), stronger effect = lower value",1.01
same,normalized growth,"locus YLR320W, strain mms22, stronger effect = lower value",0.958
same,normalized growth,"locus YLR342W, strain FKS1, stronger effect = lower value",1.02
same,normalized growth,"locus YLR357W, strain rsc2, stronger effect = lower value",0.997
same,normalized growth,"locus YLR370C, strain arc18, stronger effect = lower value",1.02
same,normalized growth,"locus YLR384C, strain iki3, stronger effect = lower value",1.02
same,normalized growth,"locus YML120C, strain ndi1, stronger effect = lower value",0.981
same,normalized growth,"locus YMR058W, strain fet3, stronger effect = lower value",1.02
same,normalized growth,"locus YMR125W, strain sto1, stronger effect = lower value",1.04
same,normalized growth,"locus YMR129W, stronger effect = lower value",1.01
same,normalized growth,"locus YMR205C, strain PFK2, stronger effect = lower value",1.01
same,normalized growth,"locus YMR231W, strain pep5, stronger effect = lower value",0.999
same,normalized growth,"locus YNL071W, strain lat1, stronger effect = lower value",1.02
same,normalized growth,"locus YNL183C, strain NPR1, stronger effect = lower value",0.958
same,normalized growth,"locus YNL209W, strain ssb2, stronger effect = lower value",1.01
same,normalized growth,"locus YNL248C, strain rpa49, stronger effect = lower value",1.04
same,normalized growth,"locus YNL322C, strain KRE1 (second series), stronger effect = lower value",1.02
same,normalized growth,"locus YNR049C, strain mso1, stronger effect = lower value",1.03
same,normalized growth,"locus YOR001W, strain rrp6, stronger effect = lower value",0.928
same,normalized growth,"locus YOR070C, strain gyp1, stronger effect = lower value",1.01
same,normalized growth,"locus YOR080W, strain dia2, stronger effect = lower value",1.01
same,normalized growth,"locus YOR083W, strain WHI5, stronger effect = lower value",0.976
same,normalized growth,"locus YOR106W, strain vam3, stronger effect = lower value",1.02
same,normalized growth,"locus YOR231W, strain MKK1, stronger effect = lower value",1.02
same,normalized growth,"locus YOR265W, strain rbl2, stronger effect = lower value",1.01
same,normalized growth,"locus YOR270C, strain vph1, stronger effect = lower value",1.05
same,normalized growth,"locus YOR290C, strain snf2, stronger effect = lower value",1.06
same,normalized growth,"locus YPL051W, strain arl3, stronger effect = lower value",1.06
same,normalized growth,"locus YPL078C, strain atp4, stronger effect = lower value",1.05
same,normalized growth,"locus YPL106C, strain sse1, stronger effect = lower value",1.04
same,normalized growth,"locus YPL240C, strain hsp82, stronger effect = lower value",1
same,normalized growth,"locus YPL256C, strain CLN2, stronger effect = lower value",1.06

# Source: PubChem BioAssay AID1159580 (chemical genetic matrix, 2015)
